About 7,900 targets were measured; listed, in parts, are those with a hit and a random draw of the rest. About 0.6% of all pairs of compound and target were hits. Values without a mark were called inactive.
Columns and labels:
Assay in all cases: log2 fold change, soluble protein after heating vs DMSO (PISA); higher = thermal stabilisation; K562 cells, 10 uM, 30 min; active = over 0.2 and 3.5 SD of the protein, either way, in both replicates (recomputed)
[1] = compound: CC[C@@H]1C(=O)N(C)c2cnc(Nc3ccc(C(=O)NC4CCN(C)CC4)cc3OC)nc2N1C1CCCC1
Procedure, shortened: (§1)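 For each measurement, 10 μM compound was applied for 30 min to K562 cells at 2×10^6 cells/mL. Aliquots were heated for 3 min across 48°C-58°C, pooled, and extracted in PBS with 0.5% NP-40 at 4°C; the supernatant after 21,000xg for 90 min was soluble protein. This was quantified by TMTpro 16plex LC-MS/MS with channel sums equalised, and thermal stability was reported relative to control samples from duplicates, on a log2 fold-change scale.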

volasertib = compound: CC[C@@H]1C(=O)N(C)c2cnc(Nc3ccc(C(=O)N[C@H]4CC[C@H](N5CCN(CC6CC6)CC5)CC4)cc3OC)nc2N1C(C)C [volasertib]
Procedure, shortened: as §1

[2] = compound: CC[C@H](C)N1C=C(C2=C(C=C(C=C21)C3=CN=C(C=C3)N4CCNCC4)C(=O)NCC5=C(C=C(NC5=O)C)C)C
Procedure, shortened: as §1

epoxomicin = compound: CC[C@H](C)[C@@H](C(=O)N[C@@H]([C@@H](C)O)C(=O)N[C@@H](CC(C)C)C(=O)[C@]1(CO1)C)NC(=O)[C@H]([C@@H](C)CC)N(C)C(=O)C [epoxomicin]
Procedure, shortened: as §1

[3] = compound: CCn1c(C(=O)N(C2CC2)C2CC2)cc2c3c(ncn3C)c(Nc3cc(C)n(C)n3)nc21
Procedure, shortened: as §1

[4] = compound: CCn1cc(-c2ccnc3[nH]c(-c4cccc(CN(C)C)c4)cc23)c(-c2ccc(NC(=O)N(C)C)cc2)n1
Procedure, shortened: as §1

[5] = compound: CN(C)CC(=O)Nc1ccc2[nH]c(=O)c3ccccc3c2c1
Procedure, shortened: as §1

rosiglitazone = compound: CN(CCOC1=CC=C(C=C1)C[C@H]2C(=O)NC(=O)S2)C3=CC=CC=N3 (racemic) [rosiglitazone]
Procedure, shortened: as §1

[6] = compound: CN1C2=C(C3=C1C(=O)N(N=C3)CC4=CC(=CC=C4)N)SC(=C2)S(=O)C
Procedure, shortened: as §1

[7] = compound: CN1CCC(CNc2ccc3ncc(-c4cccc(OC(F)(F)F)c4)n3n2)CC1
Procedure, shortened: as §1

Chain of UniProt P13807 (P13807 whole entry, looked up): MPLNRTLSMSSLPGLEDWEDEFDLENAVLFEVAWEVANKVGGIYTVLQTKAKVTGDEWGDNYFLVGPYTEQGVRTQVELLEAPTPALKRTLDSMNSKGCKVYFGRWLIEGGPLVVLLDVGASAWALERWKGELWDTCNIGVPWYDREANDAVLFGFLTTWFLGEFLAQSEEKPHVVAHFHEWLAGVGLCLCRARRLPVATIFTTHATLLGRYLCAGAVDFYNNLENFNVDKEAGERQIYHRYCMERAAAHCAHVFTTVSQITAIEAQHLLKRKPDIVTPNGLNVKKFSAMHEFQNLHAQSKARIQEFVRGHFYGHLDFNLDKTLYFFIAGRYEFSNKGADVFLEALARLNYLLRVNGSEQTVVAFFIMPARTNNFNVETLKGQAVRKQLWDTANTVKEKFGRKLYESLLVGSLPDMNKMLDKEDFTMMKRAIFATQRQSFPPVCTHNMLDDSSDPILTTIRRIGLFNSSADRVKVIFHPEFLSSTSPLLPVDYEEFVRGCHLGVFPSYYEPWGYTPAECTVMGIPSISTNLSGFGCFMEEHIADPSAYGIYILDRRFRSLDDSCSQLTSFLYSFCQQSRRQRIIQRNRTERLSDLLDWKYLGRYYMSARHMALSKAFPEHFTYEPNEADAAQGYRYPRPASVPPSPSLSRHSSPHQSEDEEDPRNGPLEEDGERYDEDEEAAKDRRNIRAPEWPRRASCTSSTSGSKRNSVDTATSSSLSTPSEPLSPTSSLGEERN
Chain of UniProt Q9Y680 (Q9Y680 whole entry, looked up): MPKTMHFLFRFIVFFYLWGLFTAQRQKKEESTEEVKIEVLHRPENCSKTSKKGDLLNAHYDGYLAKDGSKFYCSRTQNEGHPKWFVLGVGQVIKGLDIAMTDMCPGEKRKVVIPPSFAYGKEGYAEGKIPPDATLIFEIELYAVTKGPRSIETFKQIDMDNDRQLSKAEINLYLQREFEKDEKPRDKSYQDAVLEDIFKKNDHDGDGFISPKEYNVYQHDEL
Chain of UniProt Q03014 (Q03014 whole entry, looked up): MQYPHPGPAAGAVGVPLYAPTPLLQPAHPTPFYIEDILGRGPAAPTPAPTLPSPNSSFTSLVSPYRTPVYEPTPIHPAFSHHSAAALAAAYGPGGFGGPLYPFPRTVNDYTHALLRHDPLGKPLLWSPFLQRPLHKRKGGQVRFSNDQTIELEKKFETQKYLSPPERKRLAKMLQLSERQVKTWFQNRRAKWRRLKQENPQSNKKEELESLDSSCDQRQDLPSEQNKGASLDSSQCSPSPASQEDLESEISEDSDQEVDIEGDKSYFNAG
Chain of UniProt Q86YM7 (Q86YM7 whole entry, looked up): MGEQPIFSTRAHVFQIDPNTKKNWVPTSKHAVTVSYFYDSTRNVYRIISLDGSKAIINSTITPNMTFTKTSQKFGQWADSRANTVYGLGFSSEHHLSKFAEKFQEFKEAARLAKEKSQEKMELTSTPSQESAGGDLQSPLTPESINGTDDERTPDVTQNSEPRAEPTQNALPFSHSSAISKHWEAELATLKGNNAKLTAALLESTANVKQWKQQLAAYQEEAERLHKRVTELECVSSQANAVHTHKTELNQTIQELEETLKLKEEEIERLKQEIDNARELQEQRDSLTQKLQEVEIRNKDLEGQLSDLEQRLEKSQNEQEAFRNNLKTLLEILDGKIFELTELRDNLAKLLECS
Chain of UniProt P22087 (P22087 whole entry, looked up): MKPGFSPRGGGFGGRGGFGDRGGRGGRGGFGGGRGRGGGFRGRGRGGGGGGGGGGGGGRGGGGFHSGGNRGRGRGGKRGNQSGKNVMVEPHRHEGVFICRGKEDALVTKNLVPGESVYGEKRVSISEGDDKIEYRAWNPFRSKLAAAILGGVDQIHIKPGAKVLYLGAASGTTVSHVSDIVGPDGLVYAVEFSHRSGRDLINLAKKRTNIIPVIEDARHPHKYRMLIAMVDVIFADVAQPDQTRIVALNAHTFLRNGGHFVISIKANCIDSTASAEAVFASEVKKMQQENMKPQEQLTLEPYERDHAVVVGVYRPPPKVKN
Chain of UniProt Q9Y6M1 (Q9Y6M1 whole entry, looked up): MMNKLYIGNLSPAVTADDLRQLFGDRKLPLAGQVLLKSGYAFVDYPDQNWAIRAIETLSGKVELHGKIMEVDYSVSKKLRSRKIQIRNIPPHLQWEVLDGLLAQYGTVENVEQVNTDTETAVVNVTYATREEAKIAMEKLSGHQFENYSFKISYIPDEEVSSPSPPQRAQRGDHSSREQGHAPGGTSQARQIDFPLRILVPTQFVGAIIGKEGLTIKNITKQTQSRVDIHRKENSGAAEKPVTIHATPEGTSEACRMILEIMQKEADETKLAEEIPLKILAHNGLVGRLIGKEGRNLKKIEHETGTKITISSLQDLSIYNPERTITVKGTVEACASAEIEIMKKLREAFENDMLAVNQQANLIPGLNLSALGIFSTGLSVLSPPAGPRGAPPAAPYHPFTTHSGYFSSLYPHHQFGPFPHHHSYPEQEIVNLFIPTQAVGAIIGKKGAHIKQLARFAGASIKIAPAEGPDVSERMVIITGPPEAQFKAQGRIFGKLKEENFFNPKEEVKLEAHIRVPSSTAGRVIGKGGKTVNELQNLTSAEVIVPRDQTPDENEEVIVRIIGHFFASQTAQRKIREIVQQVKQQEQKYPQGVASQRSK
Chain of UniProt O75146 (O75146 whole entry, looked up): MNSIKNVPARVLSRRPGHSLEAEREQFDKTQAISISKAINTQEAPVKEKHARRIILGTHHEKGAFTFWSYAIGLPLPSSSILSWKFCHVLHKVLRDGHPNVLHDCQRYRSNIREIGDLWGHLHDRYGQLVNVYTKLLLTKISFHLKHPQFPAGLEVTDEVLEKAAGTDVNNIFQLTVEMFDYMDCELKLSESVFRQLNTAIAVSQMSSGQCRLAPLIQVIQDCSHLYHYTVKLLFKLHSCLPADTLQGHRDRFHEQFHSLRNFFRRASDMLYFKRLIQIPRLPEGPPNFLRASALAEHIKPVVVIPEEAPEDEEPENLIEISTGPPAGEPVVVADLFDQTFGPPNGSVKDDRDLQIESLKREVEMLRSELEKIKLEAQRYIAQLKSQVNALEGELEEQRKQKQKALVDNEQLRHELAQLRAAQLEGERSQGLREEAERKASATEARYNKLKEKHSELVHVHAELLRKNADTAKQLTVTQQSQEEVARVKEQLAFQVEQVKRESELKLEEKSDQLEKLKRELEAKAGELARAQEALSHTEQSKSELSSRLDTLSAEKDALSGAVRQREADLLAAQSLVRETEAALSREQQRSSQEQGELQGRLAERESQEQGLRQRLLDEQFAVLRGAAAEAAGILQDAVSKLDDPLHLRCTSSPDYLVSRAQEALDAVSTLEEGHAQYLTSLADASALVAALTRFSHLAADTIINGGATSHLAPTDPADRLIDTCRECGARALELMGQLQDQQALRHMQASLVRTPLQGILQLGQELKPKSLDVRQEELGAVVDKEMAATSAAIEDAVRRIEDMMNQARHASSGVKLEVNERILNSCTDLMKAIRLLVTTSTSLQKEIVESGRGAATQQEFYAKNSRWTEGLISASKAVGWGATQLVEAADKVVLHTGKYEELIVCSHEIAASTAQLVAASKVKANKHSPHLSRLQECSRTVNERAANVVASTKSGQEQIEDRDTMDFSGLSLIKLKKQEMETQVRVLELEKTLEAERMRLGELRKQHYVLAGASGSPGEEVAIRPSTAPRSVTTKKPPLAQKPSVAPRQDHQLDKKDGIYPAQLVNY
Chain of UniProt P37268 (P37268 whole entry, looked up): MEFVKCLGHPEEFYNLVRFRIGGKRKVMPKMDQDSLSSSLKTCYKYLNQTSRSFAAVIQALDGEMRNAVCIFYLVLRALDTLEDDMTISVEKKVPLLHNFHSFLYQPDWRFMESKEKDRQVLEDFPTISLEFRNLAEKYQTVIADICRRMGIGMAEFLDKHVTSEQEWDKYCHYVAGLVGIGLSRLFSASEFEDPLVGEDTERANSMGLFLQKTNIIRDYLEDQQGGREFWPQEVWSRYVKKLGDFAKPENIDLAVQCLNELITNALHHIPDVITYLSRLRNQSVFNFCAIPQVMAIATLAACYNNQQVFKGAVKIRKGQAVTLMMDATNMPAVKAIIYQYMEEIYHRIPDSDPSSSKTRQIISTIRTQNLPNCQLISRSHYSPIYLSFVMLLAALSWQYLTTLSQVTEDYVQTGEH
Chain of UniProt Q13907 (Q13907 whole entry, looked up): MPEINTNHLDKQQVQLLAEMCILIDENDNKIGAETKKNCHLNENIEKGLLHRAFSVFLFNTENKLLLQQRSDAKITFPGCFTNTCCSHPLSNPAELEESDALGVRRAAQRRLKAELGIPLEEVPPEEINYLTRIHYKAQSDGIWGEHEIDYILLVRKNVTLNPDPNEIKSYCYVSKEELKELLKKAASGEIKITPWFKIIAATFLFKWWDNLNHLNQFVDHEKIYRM
Chain of UniProt P29083 (P29083 whole entry, looked up): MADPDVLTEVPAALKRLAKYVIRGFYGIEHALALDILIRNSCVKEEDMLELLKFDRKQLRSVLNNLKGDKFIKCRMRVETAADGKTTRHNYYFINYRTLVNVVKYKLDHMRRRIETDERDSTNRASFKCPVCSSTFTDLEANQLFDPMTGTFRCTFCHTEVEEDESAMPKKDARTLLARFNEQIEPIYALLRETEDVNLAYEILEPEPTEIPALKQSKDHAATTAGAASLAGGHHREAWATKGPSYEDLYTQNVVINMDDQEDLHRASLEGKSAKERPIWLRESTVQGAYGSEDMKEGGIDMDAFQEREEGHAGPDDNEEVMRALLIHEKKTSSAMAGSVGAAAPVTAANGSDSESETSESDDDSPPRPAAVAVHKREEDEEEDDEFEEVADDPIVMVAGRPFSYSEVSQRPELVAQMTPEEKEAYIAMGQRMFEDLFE
Chain of UniProt O15347 (O15347 whole entry, looked up): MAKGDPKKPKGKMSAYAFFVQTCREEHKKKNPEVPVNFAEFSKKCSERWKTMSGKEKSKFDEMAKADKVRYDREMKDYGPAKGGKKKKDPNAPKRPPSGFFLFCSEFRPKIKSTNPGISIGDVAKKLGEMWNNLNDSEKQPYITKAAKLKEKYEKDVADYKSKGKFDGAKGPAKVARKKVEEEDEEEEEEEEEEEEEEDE

Target	log2 fold change [1]	log2 fold change (volasertib)	log2 fold change [2]	log2 fold change (epoxomicin)	log2 fold change [3]	log2 fold change [4]	log2 fold change [5]	log2 fold change (rosiglitazone)	log2 fold change [6]	log2 fold change [7]
FDFT1 (UniProt P37268)	-0.067	-0.151	-0.01	0.06	-0.017	-0.06	0.003	-0.024	-0.059	0.067
GTF2E1 (UniProt P29083)	-0.267	-0.567 (active)	0.096	-0.015	-0.062	0.023	0.072	0.033	-0.034	-0.084
HMGB3 (UniProt O15347)	-0.182	0.064	0.053	-0.007	0.015	-0.021	-0.022	0	-0.039	0.015
FBL (UniProt P22087)	0.283	0.151	-0.034	-0.396	-0.106	0.184	-0.143	-0.144	0.359	0.34
HHEX (UniProt Q03014)	0.027	0.07	0.053	0.164	0.019	0.05	0.234	-0.029	0.117	-0.023
GYS1 (UniProt P13807)	0.229	0.224	0.059	-0.034	0.069	0.139	0.029	-0.1	0.364	0.123
FKBP7 (UniProt Q9Y680)	0.035	0.021	0.015	-0.04	0.003	0.026	-0.042	-0.054	-0.001	0.191
HOMER1 (UniProt Q86YM7)	-0.018	0.024	-0.099	0.006	0.017	-0.025	0.018	-0.011	-0.018	0.033
IDI1 isoform 2 (UniProt Q13907)	0.055	0.127	-0.05	-0.079	-0.008	-0.081	-0.065	-0.01	-0.004	-0.005
FUCA2 (UniProt Q9BTY2)	-1.11 (active)	-1.04 (active)	0.001	-0.024	0.007	0.003	-0.019	-0.023	-0.033	-0.029
HNRNPH2 (UniProt P55795)	-0.119	-0.667 (active)	0.073	-0.004	-0.202	0	0.069	0.038	0.087	-0.06
HAUS4 (UniProt Q9H6D7)	-0.138	-0.027	0.123	-0.391	-0.04	0.032	-0.072	0.027	0.246	0.049
HIP1R (UniProt O75146)	-0.035	-0.268 (active)	0.015	0.051	-0.04	-0.016	-0.017	0.067	0.026	-0.134
GALNT4 (UniProt Q8N4A0)	-0.062	-0.334 (active)	-0.032	-0.041	-0.032	-0.031	0.007	0.051	-0.007	-0.367 (active)
IGF2BP2 (UniProt Q9Y6M1)	0.176	-0.076	-0.063	-0.203	0.016	0.076	0.01	-0.044	0.432	-0.016

Reference: the supplement of paper PMC10849652
